Screens: PubChem BioAssay, National Center for Advancing Translational Sciences (NCATS)
Rows were chosen to be rich in hits. Some 3% of all compounds tested hit in one or more screens of this group.
12-LOX inh – blocks human arachidonate 12S-lipoxygenase; P18054; purified 12hLO, xylenol orange hydroperoxide absorbance; Potency, µM (highest dose often 108 µM), most hits filed as inhibitors; 580,000 compounds, 1.1% hits
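Purified human 12hLO at 150 nM in 25 mM Hepes, 0.01% Triton X-100, pH 7.0, preincubated 15 min at room temperature with compound. Reaction started with 40 uM arachidonic acid, 30 min at room temperature. Hydroperoxide measured by Fe-xylenol orange, 573/405 nm absorbance ratio.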
PLK1 PBD block – inhibitors of human PLK1 polo-box domain binding. P53350. Plk1 PBD binding of FITC phosphopeptide, fluorescence polarization. Potency, µM, usual class: inhibitors. 360,000 compounds, 2.8% hits. AID 720504; also: series mostly up to about 57 µM; nearly all actives have a fitted effect of over 65% in size
VDR inh – blocks the human vitamin D receptor; P11473; VDR-SRC2-3 peptide fluorescence polarization, 2 h; Potency, µM, most hits filed as inhibitors; 400,000 compounds, 0.93% hits
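Inhibition of the VDR/SRC2-3 peptide interaction is quantified by fluorescence polarization. Compounds (23 nl, pintool) incubate with the reagents for 2 hours at ambient room temperature.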
KAT2A inh – blocks human GCN5L2 histone acetyltransferase | Q92830 | GCN5L2 HAT assay, ThioGlo1 CoA-SH fluorescence | Potency, µM (titrated, usually from 58.9 µM), usual class: inhibitors | 390,000 compounds, 0.21% hits | AID 504327
Target sequence (Q92830 whole entry, looked up): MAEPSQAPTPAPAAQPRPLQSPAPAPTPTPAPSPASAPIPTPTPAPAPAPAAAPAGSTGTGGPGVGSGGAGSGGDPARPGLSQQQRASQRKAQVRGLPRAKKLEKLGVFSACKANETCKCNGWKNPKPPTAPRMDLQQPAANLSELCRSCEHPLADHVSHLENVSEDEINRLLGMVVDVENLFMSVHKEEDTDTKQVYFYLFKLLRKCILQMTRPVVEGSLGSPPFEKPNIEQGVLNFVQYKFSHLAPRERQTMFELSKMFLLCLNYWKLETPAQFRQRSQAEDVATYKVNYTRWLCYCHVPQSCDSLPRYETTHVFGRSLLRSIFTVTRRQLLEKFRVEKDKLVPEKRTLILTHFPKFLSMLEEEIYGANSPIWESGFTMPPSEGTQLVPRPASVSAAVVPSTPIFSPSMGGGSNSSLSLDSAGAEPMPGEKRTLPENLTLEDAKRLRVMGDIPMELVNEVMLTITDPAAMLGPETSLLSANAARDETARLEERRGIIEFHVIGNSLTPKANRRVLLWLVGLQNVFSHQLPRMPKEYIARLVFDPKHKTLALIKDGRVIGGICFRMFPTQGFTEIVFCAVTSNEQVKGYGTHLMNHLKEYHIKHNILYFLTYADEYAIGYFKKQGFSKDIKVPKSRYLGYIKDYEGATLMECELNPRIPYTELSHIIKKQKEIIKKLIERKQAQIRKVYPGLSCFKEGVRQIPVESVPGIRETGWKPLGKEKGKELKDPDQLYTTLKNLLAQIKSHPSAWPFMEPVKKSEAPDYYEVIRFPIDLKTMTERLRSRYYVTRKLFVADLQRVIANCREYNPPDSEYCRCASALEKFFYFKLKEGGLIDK
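Fluorescence readout, Ex340nm/Em540nm: ThioGlo1 (50uM final) reacts with free CoA thiol released as 20nM GCN5L2 acetylates H3(1-25) peptide (75uM) using acetyl-CoA (70uM). Compound and enzyme sat 15 min beforehand; 20 min room-temperature reaction.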
Each line names hits and unclear results; the compound was inactive in the other large screens; ! = repeats disagree. Calls follow the shape of the dose curve; as a rule, active = well fitted curve in the direction sought with a large enough effect; inconclusive = small, poorly fitted or top-dose-only effect, or another doubt; inactive = no such curve, though single readings can be large; an effect the other way counts as inactive or inconclusive.

CC[C@@H](CO)NC(=O)[C@H]1C=C2c3cccc4c3c(cn4C)C[C@H]2N(C)C1	12-LOX inh inconclusive, VDR inh 32µM (no result: PLK1 PBD block)
CS(=O)(=O)NC[C@H]1C[C@@H]2CCN1C[C@@H]2CN1CCCCC1	none (no result: PLK1 PBD block, VDR inh, KAT2A inh)
C=CCc1cccc(C=Nc2c[nH]c(=O)[nH]c2=O)c1O	PLK1 PBD block 27µM
N#Cc1cccc(NC(=O)NC[C@H]2C[C@@H]3CCN2C[C@@H]3CN2CCN(c3ccccc3)CC2)c1	none (no result: PLK1 PBD block, VDR inh, KAT2A inh)
Cc1[nH]c2c(C(C)C)cccc2c1CCN	none (no result: PLK1 PBD block, VDR inh, KAT2A inh)
Cc1cc2c(C(F)(F)F)cc(=O)oc2c2c1NCCC2	none
CCC(CO)(C(=O)OC1C[N+]2(C)CCC1CC2)c1ccccc1 (centres undefined)	12-LOX inh 45µM
COc1cc2c(cc1OCc1ccccc1)N(C(=O)CC(C)C)CC21CCN(C)CC1	none (no result: PLK1 PBD block, VDR inh, KAT2A inh)
O=C(Cc1ccccc1Cl)N1CCN(C2CCN(CCc3ccccc3)C2=O)CC1 (centres undefined)	none (no result: PLK1 PBD block, VDR inh, KAT2A inh)
Cc1ccc2nc3sc(=O)sc3nc2c1	VDR inh 8.9µM, KAT2A inh inconclusive (no result: 12-LOX inh, PLK1 PBD block)
COc1ccc(/C=C2/C(=O)NC(=O)N(c3ccc(C)c(C)c3)C2=O)cc1CN1C(=O)c2ccccc2C1=O	12-LOX inh inconclusive, PLK1 PBD block 4.2µM, VDR inh 50µM
CCCC(C)NC(=O)COC(=O)c1c(C)n(C2CC2)c2ccc(OC)cc12 (centres undefined)	none (no result: PLK1 PBD block, VDR inh, KAT2A inh)
CC1(C)C2C[C@@H](O)[C@]3(C)C(CC[C@@]4(C)[C@H](c5ccoc5)C[C@H]5O[C@]543)[C@@]2(C)[C@@H](O)C[C@H]1O (some centres undefined)	none (no result: PLK1 PBD block, KAT2A inh)
CCn1c(N)c(C(=O)NC)sc1=S	12-LOX inh inconclusive, PLK1 PBD block 2.7µM, VDR inh 25µM
COc1ccc(NC(=S)NC(NC(=O)CF)C(Cl)(Cl)Cl)cc1[N+](=O)[O-] (centres undefined)	12-LOX inh inconclusive, PLK1 PBD block 30µM
Cc1cc(C=C2C(=O)NC(=S)NC2=O)c(C)n1-c1ccc2c(c1)OCO2	12-LOX inh inconclusive, PLK1 PBD block 2.7µM, VDR inh 71µM
CC1=NN(c2ccccc2)C(=O)C1/C=C1/C(=O)NC(=O)N(c2cccc(C)c2)C1=O (centres undefined)	none (no result: 12-LOX inh, PLK1 PBD block, VDR inh)
CNCC(N)C(=O)O (centres undefined)	none (no result: PLK1 PBD block)
C/C=C/c1ccc(OCC(=O)N2CCN(CCOc3ccccc3)CC2)c(OC)c1	none (no result: PLK1 PBD block, VDR inh, KAT2A inh)
Cc1[nH]n(-c2ccccc2)c(=O)c1C(C[N+](=O)[O-])c1ccccc1Cl (centres undefined)	PLK1 PBD block 15µM
COc1ccccc1CNC(=O)[C@H]1CN2CC[C@H]1C[C@@H]2Cn1cc(C2(O)CCCC2)nn1	none (no result: PLK1 PBD block, VDR inh, KAT2A inh)
O=[N+]([O-])c1ccc(NCc2ccccc2)c2nonc12	PLK1 PBD block 0.84µM
CC(=O)NC[C@H]1C[C@@H]2CCN1C[C@@H]2c1cc(-c2cccs2)nc(C)n1	none (no result: PLK1 PBD block, VDR inh, KAT2A inh)
COc1ncc(-c2cc3c(cc2OC)C2(CCN(C(C)=O)CC2)C(=O)N3)cn1	none (no result: PLK1 PBD block, VDR inh, KAT2A inh)
O=[N+]([O-])NC1=NCN(Cc2ccco2)CN1Cc1ccco1	PLK1 PBD block 27µM, VDR inh inconclusive
O=[N+]([O-])c1ccc(NCc2ccccc2)c2ncccc12	none (no result: PLK1 PBD block, VDR inh, KAT2A inh)
O=C(OC1Cc2c(O)cc(O)cc2OC1c1cc(O)c(O)c(O)c1)c1cc(O)c(O)c(O)c1 (centres undefined)	VDR inh 50µM, KAT2A inh inconclusive (no result: 12-LOX inh, PLK1 PBD block)
CC1=NN(c2ccccc2)C(=O)C1/C=C1\C(=O)NC(=O)N(c2ccc(C)c(C)c2)C1=O (centres undefined)	PLK1 PBD block 21µM
O=C(CF)NC(NC(=S)Nc1cccc([N+](=O)[O-])c1)C(Cl)(Cl)Cl (centres undefined)	12-LOX inh inconclusive
O=c1[nH]c(=S)n(Cc2ccc(F)cc2)c(O)c1/C=N/N1CCCCCC1	12-LOX inh 35µM
Nc1ccc2ccc3cccc[n+]3c2c1	12-LOX inh inconclusive, PLK1 PBD block 0.67µM
Cc1nc(-c2ccccc2Br)cc([C@H]2CN3CC[C@H]2C[C@@H]3CNC(=O)Nc2ccccc2)n1	12-LOX inh 11µM (no result: PLK1 PBD block, VDR inh, KAT2A inh)
CC(=O)OC1CC(OC(C)=O)[C@]2(C)C(CC(OC(C)=O)[C@]3(C)C2CC[C@@]2(C)C(c4ccoc4)C[C@H]4O[C@]432)C1(C)C (some centres undefined)	none (no result: 12-LOX inh, PLK1 PBD block)
CC(=O)O[C@@H]1C[C@@]2(C)C(c3ccoc3)C[C@H]3O[C@]32[C@]2(C)C(=O)C(O)=C3C(C)(C)C(=O)C=C[C@]3(C)C12 (some centres undefined)	VDR inh 14µM (no result: PLK1 PBD block, KAT2A inh)
CC1=C(C(=O)O)N2C(=O)C(NC(=O)CCCC(=O)O)C2SC1 (centres undefined)	12-LOX inh 28µM, PLK1 PBD block inconclusive
COc1ccc(-c2cc([C@H]3CN4CC[C@H]3C[C@@H]4CNC(=O)NC(C)C)nc(C)n2)cc1OC	12-LOX inh 32µM (no result: PLK1 PBD block, VDR inh, KAT2A inh)
CC(=O)OC1CC2C(C)(C)C(=O)C=C[C@]2(C)C2CC[C@]3(C)C(=CC(=O)OC3c3ccoc3)[C@]12C (some centres undefined)	VDR inh 20µM (no result: 12-LOX inh, PLK1 PBD block)
Cn1cc(CN2CCN(C(=O)Cc3ccsc3)CC2)ccc1=O	none (no result: PLK1 PBD block, VDR inh, KAT2A inh)
COc1cc2c(cc1OCC1CC1)NC(=O)C21CCN(C(=O)c2cccc(C#N)c2)CC1	none (no result: PLK1 PBD block, VDR inh, KAT2A inh)
Cc1[nH]n(-c2ccccc2)c(=O)c1C(c1ccc([N+](=O)[O-])cc1)c1c(C)[nH]n(-c2ccccc2)c1=O	PLK1 PBD block 7.5µM, VDR inh inconclusive (no result: 12-LOX inh)
O=c1cc(C(F)(F)F)c2cc3c4c(c2o1)CCCN4CCC3	PLK1 PBD block 1.2µM
CC(=O)OC1C[C@@]2(C)C(c3ccoc3)C[C@H]3O[C@@]32[C@@]2(C)C(=O)C(O)=C3C(C)(C)C(=O)C=C[C@]3(C)C12 (some centres undefined)	VDR inh 4µM (no result: 12-LOX inh, PLK1 PBD block)
CN(CCOc1ccc(C=C2C(=O)NC(=O)NC2=O)cc1)c1ccccn1	12-LOX inh inconclusive, PLK1 PBD block 3µM, VDR inh inconclusive
CN(C(=O)c1cn(Cc2ccccc2)c2ccccc12)C1CCS(=O)(=O)C1 (centres undefined)	none (no result: PLK1 PBD block, VDR inh, KAT2A inh)
COc1ccccc1-c1cc([C@H]2CN3CC[C@H]2C[C@@H]3COC(=O)Nc2ccc(C(C)C)cc2)nc(C)n1	12-LOX inh 45µM (no result: PLK1 PBD block, VDR inh, KAT2A inh)
N[C@H](CCP(=O)(O)O)C(=O)O	12-LOX inh 3.5µM! (no result: PLK1 PBD block)
O=c1[nH]c(=S)n(Cc2ccc(F)cc2)c(O)c1C=NCCCn1ccnc1	none
O=C(Cc1cccs1)N1Cc2ccccc2-n2nncc2C1	12-LOX inh 40µM (no result: VDR inh, KAT2A inh)
O=C(c1ccccc1F)c1cn(CC(=O)N2CCCC2)c2ccccc12	PLK1 PBD block 3µM
CCC(C)C(=O)OC1C2CC3=C4CC(=O)OC(c5ccoc5)[C@]4(C)CCC3[C@@](C)(C2=O)C(CC(=O)OC)C1(C)C (some centres undefined)	VDR inh 40µM (no result: 12-LOX inh, PLK1 PBD block)
Cc1nc(-c2cccs2)cc([C@H]2CN3CC[C@H]2C[C@@H]3COC(=O)Nc2ccc(C(C)C)cc2)n1	12-LOX inh 45µM (no result: PLK1 PBD block, VDR inh, KAT2A inh)
CCN(CC)C(=O)c1ccc(NC(=O)COC(=O)c2ccc3nc(C)c(C)nc3c2)cc1	none (no result: PLK1 PBD block, VDR inh, KAT2A inh)
